Data published in the supplement of paper PMC6555819.

Tests used:
Assay in all cases: PBM binding z-score (relative to random genomic background probes); higher = stronger binding; sequences stand for … in GC…GCGATTGACAGCGTAGAATGAAGG
[1] = test system: RARb homodimer (NR concentration 270 nM)
Outline: (§1)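 Each nuclear receptor dimer, without ligand, was incubated for 1 h on custom Agilent 4×180K protein-binding microarrays. Binding was detected with antibodies against each partner (one per run), and scanned fluorescence was regression-normalized. The binding z-scores are referenced to random human genomic background probes.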

[2] = test system: RARg:RXRa (NR concentration 270 nM, RXRa partner concentration 90 nM)
Outline: as §1

[3] = test system: RARg homodimer (NR concentration 270 nM)
Outline: as §1

[4] = test system: RXRa DBDmut IVT, anti-RXR (DBD mutation: RXRa K156A/R161A, NR concentration 90 nM)
Outline: as §1

[5] = test system: RXRa homodimer (NR concentration 180 nM)
Outline: as §1

[6] = test system: THRa:RXRa (NR concentration 90 nM, RXRa partner concentration 90 nM)
Outline: as §1

[7] = test system: THRa homodimer (NR concentration 90 nM)
Outline: as §1

[8] = test system: VDR homodimer (NR concentration 270 nM)
Outline: as §1

Sequence	PBM binding z-score [1]	PBM binding z-score [2]	PBM binding z-score [3]	PBM binding z-score [4]	PBM binding z-score [5]	PBM binding z-score [6]	PBM binding z-score [7]	PBM binding z-score [8]
TTACCATGGTGAAAGGTCGTTGATGCACGCCTTG	2.03	2.17	1.04	0.434	3.19	1.64	0.0302	1.19
CCTCGGAGGACAGAAGGTTAGAGCTGTCCGCTTT	0.668	0.736	0.681	-0.0367	-0.125	0.441	-0.513	-0.565
CCGAGTACGTTATGGGGCATTCAGGCAACGGTGA	0.358	-0.121	-0.0152	3	-0.121	0.188	-0.521	1.4
AGAATGAGGTTAAGGTCAGGGAAACAGAATACAT	4.1	4.97	4.67	1.43	4.93	4.39	4.62	2.36
TGAATGAGGTTAAAGATGAGGGAACGTGGCGTCG	0.748	2.16	1.21	1.33	2.86	2.4	0.742	0.849
CCTGCTAGCTCAATGGTCAGCTAAAGCAGCTCGC	0.464	-0.547	-0.75	0.0586	-0.756	-0.535	-0.555	-0.94
GCTGCTAGGTCAGGTTCGTCAGCTAACGGGTACG	2.25	2.25	3.35	1.63	1.24	1.94	0.323	2.58
CGTCCAGGGTCATAGGAGGTCAGTGAAGACAGAT	4.98	6.27	6.23	3.62	6.72	5.12	2.18	4.31
TCTAGTTGGTCACGGAGGTCACGCACGACGGGTA	4.76	5.46	5.23	1.28	6.17	4.05	3.31	3.06
TCTTGTAGATCAATAGAGGTTAAGATAGTGCGCT	1.21	0.947	0.501	0.749	1.75	2.51	-0.429	0.0861
TCATATAGGTTAATGCTAGGTGAAAGTCCGATCT	1.41	1.98	1.16	1.64	1.48	2.53	1.08	0.748
ATCTCTAGATAAAGTTCAGTGAAAGATCGATAGA	1.84	1.4	2.06	0.839	0.79	0.243	-0.14	1.66
GCTTACGGGTCAAAGGTTTTAGCATGAATAGAAT	2.53	4.83	4.15	2.2	6.49	2.76	-0.137	1.41
CCTATTAGTTGACCATAAGGGCAAGCGAAGCTCG	1.9	0.986	1.05	0.414	0.645	1.75	1.08	0.847
CAAACTATGTCAAAGGTCAAAGTCGAGCCAACCA	5.04	7.01	6.39	1.75	8.43	3.81	1.14	2.88
CTAACTAGGTCAAGAGGTCAAAGTCCGCTTCCCG	5.82	8.23	7.39	2.89	8.23	4.27	2.29	4.55
ACTCGGAGGACAAAGGTCGGAGCTACGCCAGTGA	2.12	3.28	1.75	0.784	2.2	1.98	0.0146	0.22
GCTATTAGTTGAATGGGCAACCGAATGATTCTCG	-0.506	-0.114	0.0984	0.405	-0.209	-0.559	-0.678	-0.095
CGTACAAGGTCAAGGTCAGTGAAAGAGACTCGAA	5.35	6.85	7.48	3.82	6.83	4.45	3.84	3.49
GGAACGAGGGCATTCGAGTTGATATCATGGCGAT	0.726	1.25	1.52	2.79	0.858	3.38	-0.359	2.91
CGTACTAGGTCATCCAGGACAGTGAATACATTGA	3.35	3.73	4.47	2.15	2.67	3.76	2.4	1.81
ATCTCTAGGTAAAGATTGTTCAGTGAATGCAAAT	0.0182	-0.0248	0.361	0.286	-0.291	0.472	0.375	0.0196
CCAGACAGATGAAAGGTAACTCAGTCTGGTACGC	0.123	0.253	0.272	-0.0479	0.612	0.108	-0.299	0.123
ATATGTAGGTTAACGGTCATTCAGGTTGGTTCGC	2.72	2.13	2	1.34	1.88	1.62	0.747	1.84
TGAATGAGGTTAAAGATCAGCGAACGTGGCGTCG	0.498	2.34	1.26	1.56	3.59	2.39	0.17	0.749
TCTTGTAGATCAAAGGTTAAAAAAGCCGAAGCCT	1.22	1.79	0.557	0.941	3.35	1.44	-0.334	0.177
TCTATTAGTTGAAGGGTAACCGACGAGTCCGTTT	0.751	0.464	0.398	1.95	0.736	0.32	0.529	1.44
CCGACTGGGTCAAGGTTACCATAACGCACAGCCA	3.15	3.98	4.05	0.852	3.59	2.83	1.51	1.02
